In the library only some 0.9% were active in any assay of this set; here they are far more common.
PPARg SRC-2 ag = promotes SRC-2 coactivator recruitment by human PPARgamma; 200,000 compounds, 0.34% hits; PPARgamma LBD-SRC-2 recruitment, biochemical; P37231; activation, % at 8 µM; in the data active = activation above about 22%
Target sequence (P37231 whole entry, looked up, the tested form may be a part): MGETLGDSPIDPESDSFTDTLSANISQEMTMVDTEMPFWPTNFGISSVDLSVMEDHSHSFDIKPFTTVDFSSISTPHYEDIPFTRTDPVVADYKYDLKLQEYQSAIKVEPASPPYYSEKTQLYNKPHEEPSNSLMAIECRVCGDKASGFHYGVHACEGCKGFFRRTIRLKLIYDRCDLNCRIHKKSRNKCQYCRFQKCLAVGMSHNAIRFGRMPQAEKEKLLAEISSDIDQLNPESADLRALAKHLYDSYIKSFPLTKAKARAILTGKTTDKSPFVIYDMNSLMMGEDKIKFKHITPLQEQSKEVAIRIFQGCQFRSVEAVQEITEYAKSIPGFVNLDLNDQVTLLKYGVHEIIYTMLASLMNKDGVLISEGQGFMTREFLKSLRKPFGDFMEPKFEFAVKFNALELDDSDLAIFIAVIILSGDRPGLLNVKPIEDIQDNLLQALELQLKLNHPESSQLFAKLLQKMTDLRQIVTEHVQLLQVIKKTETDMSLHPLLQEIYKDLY
PPARg SRC3 recr = agonists of human PPARgamma SRC-3 coactivator recruitment; biochemical PPARgamma/SRC-3 coactivator recruitment assay; P37231; activation, % at 8 µM; 200,000 compounds, 0.26% hits; in the data active = activation above about 23%
SRC2 TRFRET art = TR-FRET artefact, counter-screen to PPARgamma/SRC-2 agonist assay; stronger effect = higher value; TR-FRET ratio at 8 µM; 200,000 compounds, 0.4% hits; AID 1049
PPARg SRC-1 ag = agonists of human PPARgamma SRC-1 coactivator recruitment | P37231 | PPARgamma-SRC-1 coactivator recruitment biochemical assay | activation, % at 8 µM | 200,000 compounds, 0.41% hits | AID 631; in the data active = activation above about 19%
SRC1 TRFRET art = flags TR-FRET format artefacts in PPARgamma SRC-1 recruitment agonist screen; TR-FRET ratio at 8 µM; 99,000 compounds, 0.34% hits; TR-FRET detection artefact counter-screen, emission ratio; stronger effect = higher value; in the data active = TR-FRET ratio above about 2300
SRC3 TRFRET art = counter-screen for PPARgamma SRC-3 recruitment agonists: TR-FRET artefact. TR-FRET ratio at 8 µM. 99,000 compounds, 0.39% hits. PPARgamma/SRC-3 format; stronger effect = higher value. AID 1048
Each line names hits and unclear results; the compound was inactive in the other large screens. Cut-off read from the data, not from the text of the source, unless noted: active = TR-FRET ratio above about 2000; inactive = the rest.

COc1ccc(C2CC(c3ccccc3)=NN2C(=O)COC(=O)c2cccc(S(=O)(=O)N(C)C)c2)cc1 (configuration not stated)	SRC2 TRFRET art 2075, SRC1 TRFRET art 2411, SRC3 TRFRET art 2064
COC(=O)[C@@H](NC(=O)NCc1ccccc1Cl)C(C)C	none (no result: SRC1 TRFRET art, SRC3 TRFRET art)
COc1ccc(N(C(C)C(=O)Nc2cccnc2)S(C)(=O)=O)cc1 (configuration not stated)	none
COC(=O)c1ccc2c(c1)NC(=O)CS2	none
Clc1ccccc1-c1nnc2sc(-c3ccc(Br)o3)nn12	none (no result: SRC1 TRFRET art, SRC3 TRFRET art)
Oc1ccc(N=Cc2cc(Br)c(N3CCOCC3)o2)cc1	none
O=C(Nc1cccc(NS(=O)(=O)c2ccc(S(=O)(=O)NC3CC3)cc2)c1)c1ccccn1	PPARg SRC-1 ag 23 (no result: SRC1 TRFRET art, SRC3 TRFRET art)
CCCn1c(NC(=O)c2ccc(Br)cc2)nc2ccccc21	PPARg SRC-1 ag 34 (no result: SRC1 TRFRET art, SRC3 TRFRET art)
O=C(COC(=O)c1sc2ccccc2c1Cl)Nc1ncc(Cl)cc1Cl	PPARg SRC-2 ag 34, SRC2 TRFRET art 2187
CCN1CCCC1CNC(=O)c1cc2c(-c3ccc(Cl)cc3)nn(C)c2s1 (configuration not stated)	PPARg SRC-1 ag 22 (no result: SRC1 TRFRET art, SRC3 TRFRET art)
CN(C)CCCNc1ccc(S(N)(=O)=O)cc1[N+](=O)[O-]	none
O=C(Nc1nccs1)c1cncc(Br)c1	none
Cc1ccccc1Nc1scc(-c2ccc(Cl)cc2)[n+]1-c1ccccc1C	SRC2 TRFRET art 2007
COc1ccccc1CN(C)C(=O)c1ccc2c(c1)NC(=O)CS2	PPARg SRC3 recr 48 (no result: SRC1 TRFRET art, SRC3 TRFRET art)
CS(=O)(=O)Nc1ccc(C(=O)Nc2ccc(S(=O)(=O)N3CCCC3)cc2)cc1	SRC2 TRFRET art 1992
CC(=O)c1cc2c(cc1NS(=O)(=O)c1ccc(C)cc1)OCCO2	none (no result: SRC1 TRFRET art, SRC3 TRFRET art)
Cc1cc(N2CCC(C(=O)NC3CCCCC3)CC2)nc(-c2ccccc2)n1	SRC3 TRFRET art 2155
CCOC(=O)c1sc(=NC(=O)c2ccc(OC(C)C)cc2)n(C)c1C	PPARg SRC-1 ag 43
Cc1cs/c(=N/C(=S)Nc2ccccc2)n1C	none
CCO[C@@H]1OC(C(=O)N2CCN(Cc3ccc4c(c3)OCO4)CC2)=C[C@H](c2csc3ccccc23)[C@H]1CCCO	PPARg SRC-2 ag 23.4
CC1CCCCN1C(=O)Nc1cccc(C(F)(F)F)c1 (configuration not stated)	SRC1 TRFRET art 2319
CCn1cc(/C=C/C(=O)Nc2ccn(Cc3c(F)c(F)c(F)c(F)c3F)n2)cn1	PPARg SRC-2 ag 28
Cc1cc(C)nc(-n2nc(C)cc2NC(=O)CN2CCc3ccccc3C2)n1	none (no result: SRC1 TRFRET art, SRC3 TRFRET art)
CCCCN(C(=O)c1ccc(Cl)c([N+](=O)[O-])c1)c1c(N)n(CCC)c(=O)[nH]c1=O	none
CC1(C(=O)NCCN2CCOCC2)C=CC2(CCCCC2)N1C(=O)c1ccccc1 (configuration not stated)	none
Clc1ccc(-c2nnc3sc(-c4ccc(Br)o4)nn23)cc1	PPARg SRC3 recr 28 (no result: SRC1 TRFRET art, SRC3 TRFRET art)
CCCOc1cc(C)c(S(=O)(=O)NC2CC(C)(C)NC(C)(C)C2)cc1C	none
CCOC(=O)c1sc(=NC(=O)c2cccs2)n(C)c1C	none
O=C(CSc1ncnc2c1oc1ccccc12)Nc1ccccc1C(F)(F)F	none
COc1ccc(/C=C(/C#N)C(=O)Nc2ccccc2C)cc1C(=O)O	none
COc1ccc(-c2cc(-c3ccccc3)c(C#N)c(SCC(=O)Nc3ncc(C)s3)n2)cc1	SRC3 TRFRET art 2402
Cc1ccc(N(NC(=O)C(O)(c2ccccc2)c2ccccc2)C(=O)CCl)cc1	none
O=C(CSc1nc2nc3c(cc2c(=O)n1-c1ccccc1)CCCC3)Nc1cccc2ccccc12	SRC2 TRFRET art 2372, SRC1 TRFRET art 2437, SRC3 TRFRET art 2727
N#Cc1c(-c2ccccc2)cc(-c2ccccc2)nc1Br	SRC3 TRFRET art 2095
Cc1nc2ccccc2nc1OCC(=O)NCC(F)(F)F	SRC1 TRFRET art 2331
CC(=O)c1ccc(NC(=O)COC(=O)c2ccccc2N=Nc2ccc(N(C)C)cc2)cc1	SRC1 TRFRET art 2419
